Reference: PubChem BioAssay (NCATS)
Records with an inconclusive call do not appear. A call without a number means that no potency is given here. The source made the active and inactive calls. The call rests on the fitted dose curve; in most records, active means well fitted inhibition curve with a large enough effect; inconclusive means small, poorly fitted or top-dose-only effect; inactive means flat fitted curve, though single readings scatter.
Potency means the concentration at half of the fitted maximal effect.

The compounds below were run on NIH3T3 (assay: qHTS assay to identify novel small-molecules to repurpose for Merkel cell carcinoma treatment (AID 1296009; further: nearly all actives have a fitted effect of over 60% in size)). Details: MCC and control cell lines, CellTiter-Glo viability, 72 h; at 44.8 µM (top of the series) unless noted.
Outline: (§1)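 Cells exposed to NPC (8-point) and MIPE (11-point) compound dilutions for 72 hr at 37 degree celsius; viability read by CellTiter-Glo luminescence, normalized to no-cell and DMSO in-plate controls.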
For `CCC(=O)O[C@@H]1C=C2CCC3C(CCC4(C)C3CC[C@@H]4OC(=O)CC)C2CC1` (some centres undefined), the outcome was “inactive”. In the case of `O=C1CCC[C@@H]2[C@H]3CCCN4CCC[C@@H](CN12)[C@@H]34`, the outcome was “inactive”. In the case of `Cc1ccc(Cl)c(O)c1`, the outcome was “inactive”. In the case of `O=C(Nc1ccccc1-c1ccc(Cl)cc1)c1cccnc1Cl`, the outcome was “inactive [at 92 µM]”.

Each compound was assayed on UISO in the same assay as above. Details: MCC and control cell lines, CellTiter-Glo viability, 72 h; series mostly up to 46 µM.
Outline: as §1
For `CCCCOC(=O)c1ccccc1C(=O)OCc1ccccc1`, the Potency was “inactive”. In the case of `O=c1[nH]c2ccc(Cl)cc2c(N[C@@H]2CN3CCC2CC3)c1-c1nc2ccccc2[nH]1`, the Potency was 5.9 µM (active). For `O=C(NCC1CCOCC1)c1cnc(Nc2ccc(Cl)cc2Cl)nc1C(F)(F)F`, the Potency was “inactive”. With `CC1(C)CC/C(=C/c2ccc(Cl)cc2)C1(O)Cn1cncn1` (centres undefined) the Potency was “inactive”. `O=C(N[C@@H](COc1ccc2[nH]c(=O)[nH]c2c1)c1ccccc1)c1cccn(Cc2ccc(F)c(F)c2)c1=O` was tested, and the Potency was “inactive”. For `O=C(O)COc1nc(Cl)c(Cl)cc1Cl`, the Potency was “inactive”. In the case of `COC(=O)c1cncn1C(C)c1ccccc1` (centres undefined), the Potency was “inactive”. `C[C@]12CCC(=O)C(O)=C1CC[C@@H]1[C@H]3CCC(=O)[C@@]3(C)CC[C@@H]12` was tested, and the Potency was “inactive”. For `CCC(=O)O[C@@H]1C=C2CCC3C(CCC4(C)C3CC[C@@H]4OC(=O)CC)C2CC1` (some centres undefined), the Potency was “inactive”. `COC1=CC(C)=C[C@@H](C)[C@@H](O)[C@@H](C)CC(C)=CC=C[C@H](OC)[C@H]([C@@H](C)[C@@H](O)[C@H](C)[C@@]2(O)C[C@@H](O)[C@H](C)[C@@H](C(C)C)O2)OC1=O` was tested, and the Potency was 0.0418 µM (active). With `O=C1CCC[C@@H]2[C@H]3CCCN4CCC[C@@H](CN12)[C@@H]34` the Potency was “inactive”. For `CCOCCOC(C)=O`, the Potency was “inactive”. With `C[C@]12CC[C@@H]3[C@@H](CCC4=CC(=O)CC[C@@H]43)[C@@H]1CC[C@@H]2OC(=O)CCc1ccccc1` the Potency was “inactive”. For `Cc1ccc(Cl)c(O)c1`, the Potency was “inactive”. For `CN[C@@H](C)[C@H](O)c1ccccc1`, the Potency was “inactive”. `Nc1ccc(Cl)cc1` was tested, and the Potency was “inactive”. For `CC(Cc1ccc(O)cc1)NCC(O)c1cc(O)cc(O)c1` (centres undefined), the Potency was “inactive”. With `CC(C)NCC(O)c1ccc([N+](=O)[O-])cc1` (centres undefined) the Potency was “inactive”. `O=[N+]([O-])/N=C1\NCCN1Cc1ccc(Cl)nc1` was tested, and the Potency was “inactive”. In the case of `C=CC(=O)NCNC(=O)C=C`, the Potency was “inactive”. `O=c1cccc2n1CC1CNC[C@H]2C1` was tested, and the Potency was “inactive”. `CC(=CCCC1=CCC(C2=CC(=O)OC2O)OC1O)CCC1=C(C)CCCC1(C)C` (centres undefined) was tested, and the Potency was “inactive”. For `COc1cc2cc(c1Cl)N(C)C(=O)C[C@H](OC(=O)C(C)C)[C@]1(C)O[C@H]1[C@H](C)[C@@H]1C[C@@](O)(NC(=O)O1)[C@H](OC)C=CC=C(C)C2`, the Potency was “inactive”. For `c1cc2ccc3cccc4ccc(c1)c2c34`, the Potency was “inactive”. In the case of `Nc1ccc(Sc2ccc(N)cc2)cc1`, the Potency was “inactive”. For `O=C(Nc1ccccc1-c1ccc(Cl)cc1)c1cccnc1Cl`, the Potency was “inactive”. In the case of `NC1CC1c1ccccc1` (centres undefined), the Potency was “inactive”. `COCCOCCO` was tested, and the Potency was “inactive”. `C[C@]12CC[C@H]3[C@@H](CCC4=CC(=O)CC[C@@]43C)[C@H]1CC[C@H]2OC(=O)CCC1CCCC1` was tested, and the Potency was “inactive”. For `OCCCBr`, the Potency was “inactive”.
